Bioassay records as filed in PubChem BioAssay.
Rows were chosen to be rich in hits. Some 0.77% of all compounds tested hit in one or more screens of this group.
TbPYK inhibitor: T. brucei pyruvate kinase inhibition; Q57TT1; TbPYK enzyme, Kinase-Glo Plus ATP luminescence, 45 min; Potency, µM (highest dose often 76.8 µM), inactives show at the highest dose activity, negative = inhibition, hits mostly inhibitors; actives 0.12% (n = 410,000); AID 624173; active = well fitted curve in the direction sought with a large enough effect; inconclusive = small, poorly fitted or top-dose-only effect, or another doubt; inactive = no such curve, though single readings can be large; an effect the other way counts as inactive or inconclusive; note: potency is the fitted concentration of half-maximal effect; % is set by controls: 0 for no effect and ±100 for the full control effect; nearly all actives have a fitted effect of over 50% in size
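TbPYK + substrate in 50 mM TEA pH 7.2, 100 mM KCl, 10 mM MgCl2, 0.05% BSA, 0.01% Tween-20; cpd pinned; ADP 130 uM final; 45 min RT; Kinase-Glo Plus 10 min; luminescence endpoint.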
LmPK inh: blocks Leishmania mexicana pyruvate kinase activity; Q27686; purified LmPK, Kinase-Glo ATP luminescence, 1 h; Potency, µM (titrated, usually from 57.5 µM), inactives show at the highest dose activity change, negative = inhibition, most hits filed as inhibitors; actives 0.37% (n = 290,000); AID 1721; active = well fitted curve in the direction sought with a large enough effect; inconclusive = small, poorly fitted or top-dose-only effect, or another doubt; inactive = no such curve, though single readings can be large; an effect the other way counts as inactive or inconclusive; note: potency is the fitted concentration of half-maximal effect; % is set by controls: 0 for no effect and ±100 for the full control effect
Target sequence (Q27686 whole entry, looked up): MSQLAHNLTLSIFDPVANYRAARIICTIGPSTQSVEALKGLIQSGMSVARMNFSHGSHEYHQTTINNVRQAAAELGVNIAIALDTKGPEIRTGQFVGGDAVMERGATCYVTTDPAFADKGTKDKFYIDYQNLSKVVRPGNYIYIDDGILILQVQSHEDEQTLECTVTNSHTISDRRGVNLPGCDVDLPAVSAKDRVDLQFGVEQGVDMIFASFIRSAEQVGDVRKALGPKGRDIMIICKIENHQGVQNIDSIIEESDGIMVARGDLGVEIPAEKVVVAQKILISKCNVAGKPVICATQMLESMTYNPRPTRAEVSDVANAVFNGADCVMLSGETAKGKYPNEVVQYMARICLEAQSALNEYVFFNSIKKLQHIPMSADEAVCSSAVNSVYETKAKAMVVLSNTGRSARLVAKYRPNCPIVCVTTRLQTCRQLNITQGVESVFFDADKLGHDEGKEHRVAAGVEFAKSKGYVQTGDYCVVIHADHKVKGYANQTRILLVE
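ATP generated from ADP (0.1 mM) and PEP (0.5 mM) by 0.1 nM LmPK over 1 h at room temperature (pH 7.2 imidazole buffer) was detected by coupled luciferase luminescence. Values were normalized to uninhibited and no-enzyme wells.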
NS1 function inh: blocks influenza NS1 protein function; actives 0.4% (n = 270,000); Potency, µM (highest dose often 46.1 µM), for inactives: top-dose activity, positive = more growth; AID 2326; note: potency is the fitted concentration of half-maximal effect; actives are rising curves; nearly all actives have a fitted effect of over 50% in size
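OD600 was taken as the measure of yeast growth restored by compound in an NS1-expressing S. cerevisiae strain. Cells had been washed out of glucose medium and diluted 1:100 into galactose -URA medium, pH 6.0.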
RE007 growth inh: less growth of the S. pombe RE007 Vpr strain. S. pombe RE007 Vpr strain, BacTiter-Glo ATP luminescence, 24 h. Potency, µM (titrated, usually from 92.2 µM), for inactives: at the highest dose activity change, negative = less growth, usual class: inhibitors. actives 0.21% (n = 360,000). AID 651644; active = well fitted falling curve with a large enough effect; inconclusive = small, poorly fitted or top-dose-only effect; inactive = no such curve, though single readings can be large or run the other way; note: potency is the fitted concentration of half-maximal effect; % is set by controls: 0 for no effect and ±100 for the full control effect; nearly all actives have a fitted effect of over 50% in size
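Fission yeast RE007 carrying one integrated HIV-1 vpr copy, seeded at OD 0.01 in PMG+AL medium with 23 nL pinned compound. Grown 24 h at 30 degrees; viability read by BacTiter-Glo luminescence after 5 min.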
NS1 inh valid: validation of influenza NS1 protein function inhibitors; shares compounds with NS1 function inh; influenza NS1 function cell assay, 15-point titration; activity change, negative = inhibition, % at 32.9 µM; 1,400 tested, under 10 active; AID 492980; note: 0% is about no effect
PR8 titer: influenza NS1 inhibitors: inhibition of influenza A/PR/8/34 replication. actives 30% (n = 95). MDCK infected influenza A/PR/8/34, virus titer TCID50; active compounds read low. virus titer (log TCID50), log10 TCID50 at 5 µM. shares compounds with NS1 function inh; call rule not given here
Numbers without * were called inactive; [ ] = remark or other dose. Unless noted, calls come from the whole dose curve.

For COc1cccc(NS(=O)(=O)c2ccc3[nH]cc(C(=O)NCCC(C)C)c(=O)c3c2)c1 the results were TbPYK inhibitor -4.1%, LmPK inh 8.2%, NS1 function inh 4.47µM*, RE007 growth inh -5.4% and NS1 inh valid -6.3.
Screening N=Nc1c(O)n(CC(=O)Nc2ccccc2)c2ccccc12 returned TbPYK inhibitor 0.0%, LmPK inh -3.3%, NS1 function inh 2.51µM*, RE007 growth inh -4.4% and NS1 inh valid 23.9.
`CC(OC(=O)CCc1nc2ccccc2[nH]c1=O)c1ccccc1` (stereo unspecified) gave TbPYK inhibitor 1.8%, LmPK inh -3.4% and RE007 growth inh 11.0%.
For O=C(NCc1ccccc1)c1cccc(OCC(=O)N2CCN(C(=O)c3ccco3)CC2)c1 the results were TbPYK inhibitor -11.3%, LmPK inh 6.8%, NS1 function inh inconclusive, RE007 growth inh -3.4% and NS1 inh valid 11.0.
C[C@@H](N)/C(N)=N/O was read as NS1 function inh 5.6%.
CC(C)(C)C(=O)Nc1ccc(C(=O)N/N=C/c2ccccc2OC(=O)c2ccc(Cl)cc2)cc1 was read as TbPYK inhibitor 18.0%, LmPK inh -4.1%, NS1 function inh 10µM*, RE007 growth inh 8.7% and NS1 inh valid 20.5.
Screening Cc1c(OC(C)C(=O)N[C@H](C(=O)O)c2ccccc2)ccc2c3c(c(=O)oc12)CCCC3 (stereo partly specified) returned TbPYK inhibitor -6.3%, LmPK inh -7.4%, NS1 function inh 10µM*, RE007 growth inh 10.6% and NS1 inh valid -5.4.
COc1cc(SC)ccc1C(=O)Nc1c(C)cccc1C was read as TbPYK inhibitor 0.6%, LmPK inh 6.8%, NS1 function inh -9.8% and RE007 growth inh 18.5%.
`CCOc1ccccc1Nc1nc(N)nc(CN2CCCCC2C)n1` (stereo unspecified) gave TbPYK inhibitor 0.2%, LmPK inh 1.6%, NS1 function inh 0.0% and RE007 growth inh 3.3%.
Screening CC(C)Cc1nccs1 returned TbPYK inhibitor 0.1% and RE007 growth inh -10.0%.
For CCOc1ccc2nc(/N=C/c3c(C)[nH]n(-c4ccccc4)c3=O)sc2c1 the results were TbPYK inhibitor -19.6%, LmPK inh -19.6%, NS1 function inh -16.9% and RE007 growth inh inconclusive.
For c1ccc(-c2ccc(C3=Nn4c(Cn5nnc6ccccc65)nnc4SC3)cc2)cc1 the results were TbPYK inhibitor -28.6%, LmPK inh 2.0%, NS1 function inh 12.6µM*, RE007 growth inh 1.3% and NS1 inh valid inconclusive.
Screening O=S(=O)(c1ccc2nc(-c3ccco3)c(-c3ccco3)nc2c1)N1CCOCC1 returned TbPYK inhibitor 15.8µM*, LmPK inh -5.1%, NS1 function inh 1µM*, RE007 growth inh 0.2% and NS1 inh valid -18.8.
For O=C(Nc1cc(Cl)ccc1Cl)c1cc(S(=O)(=O)N2CCCc3ccccc32)ccc1F the results were TbPYK inhibitor 2.2%.
`CCOC(=O)N1CCN(C(=O)CC(=O)Nc2ccc3nc4n(c(=O)c3c2)CCCCC4)CC1` gave TbPYK inhibitor -5.9%, LmPK inh -1.9%, NS1 function inh -3.4% and RE007 growth inh 26.6%.
For O=C(c1ccco1)N1CCc2ccccc21 the results were TbPYK inhibitor -2.9%, LmPK inh -17.1% and RE007 growth inh 14.0%.
`Cc1nc(-c2ccc(Cl)cc2)sc1C1(C)CC(c2c(Cl)cccc2Cl)=NO1` (stereo unspecified) gave TbPYK inhibitor 2.8%, LmPK inh 0.1%, NS1 function inh 10µM*, RE007 growth inh -3.1% and NS1 inh valid 18.4.
For N#Cc1c(NC(=O)c2ccc(-c3ccccc3[N+](=O)[O-])o2)sc2c1CCCC2 the results were TbPYK inhibitor -7.5%, LmPK inh 5.0%, NS1 function inh inconclusive, RE007 growth inh 10.3% and NS1 inh valid -16.6.
COc1ccc(N2C(=O)CC(N3CCN(c4ccccc4F)CC3)C2=O)cc1 (stereo unspecified) was read as TbPYK inhibitor 2.8%, LmPK inh 0.8%, NS1 function inh 0.1% and RE007 growth inh -23.8%.
